The text below walks through data of PubChem BioAssay AID463173 (ICCB-Longwood Screening Facility, Harvard Medical School, 2010).

In all, about 52,000 compounds went through this assay and about 4,300 (8.3%) were called active. The full list was thinned out, with actives kept by preference. A number with no mark means an inactive call. Rule as the data show it: active = survival mostly below about 52% (no sharp cut-off); inactive = mostly above about 56%.

This assay has as its system DeltatarO mutant. The assay can be described thus: S. aureus survival, RN4220 and DeltatarO strains – OD600, teichoic acid synthesis inhibitors, primary screen (AID 463173). The following applies: S. aureus RN4220 wild type/DeltatarO growth, OD600, 18 h, stronger effect = lower value, screened at 18.75 µg/mL (by protocol).
As for `CC(C)c1ccc(OCC(=O)Nc2cc(-c3ccccc3)no2)cc1`, the survival was 110%.
In the case of `CS(=O)(=O)c1ncc(N(Cc2ccco2)Cc2ccco2)c(C(=O)Nc2ccccc2Br)n1`, the survival is 53%.
As for `COc1ccccc1Cc1nc2ccccc2[nH]c1=O`, the survival was 54%.
With `CCOC(=O)c1cnc(N2CCN(c3ccc(OC)cc3)CC2)c2ccccc12`, the survival is 97%.
As to `CCc1ccccc1NC(=O)N1CCOc2ccccc21`, the survival was 106%.
On to `CCOc1ccccc1Nc1sc(C(=O)c2ccccc2)c(N)c1C(=O)Nc1ccccc1`, for which the survival is 102%.
For `CCC(=O)OC1=C(C(C)=O)N(Cc2ccccc2)S(=O)(=O)c2ccccc21`, the survival was 62%.
The value for `COC(=O)c1c(N)n(-c2ccc(OC)c(OC)c2)c2nc3ccccc3nc12` was 94%; that for `CN1CC(=O)N(CC(=O)Nc2ccc(Cl)c(C(F)(F)F)c2)c2ccccc2C1=O` was 85%.
In the case of `CCC(=O)Nc1ccc(-c2nnc3c4ccccc4c(C)nn23)cc1`, the survival was 90%.
The same measure for `CC(C)c1ccc(NC(=O)C2CCN(C(=O)c3ccc(F)cc3)CC2)cc1`: 61%; for `CCN1CCN(c2cc(C)c3cc(NC(=O)/C=C/c4cccc(Cl)c4)ccc3n2)CC1`: 44% (active).
The same measure for `COc1ccc(-c2nn(-c3ccccc3)cc2C(=O)Nc2ccccc2OC)cc1`: -2% (active); for `COc1cccc(C2C=C(c3ccccc3)Nc3c(C(=O)Nc4ccccc4)cnn32)c1OC` (stereo not drawn): 13% (active); for `COc1ccc(NC(=O)CSC2=Nc3ccccc3C3=NC(CC(=O)NCc4ccc(F)cc4)C(=O)N23)cc1` (stereo not drawn): 55%.
With `Cc1cccc(N2CCN(C(=O)c3ccc4nc(N5CCC(C)CC5)sc4c3)CC2)c1C`, the survival was 1% (active).
The same measure for `CCc1ccccc1NC(=O)Nc1c[nH]c(=O)[nH]c1=O`: 75%.
Take `COc1ccc(N2C(=O)C(CC(=O)Nc3ccccc3)N(CCC3=CCCCC3)C2=O)cc1` (stereo not drawn): the survival is 72%.
The same measure for `Cc1cccc(NS(=O)(=O)c2ccc3c(c2)CC(C)N3C(=O)C2CCC2)c1C` (stereo not drawn): 78%; for `O=C(Nc1ccc(F)cc1F)C1CCN(C(=O)c2cnn(-c3ccccc3)c2-n2cccc2)CC1`: 106%; for `O=C(O)CSc1nc2c(c(C(F)(F)F)n1)CCc1ccccc1-2`: 96%.
Take `COc1ccc(NC(=O)/C(C#N)=C/c2ccc(C)o2)cc1`: the survival is 77%.
The same measure for `COc1ccc(NC(=O)CSc2nncn3c2cc2occc23)c(OC)c1`: 69%; for `Cc1ccc2c(c1)C(=O)OC(C(=O)Nc1ccc(C(=O)O)cc1)C2` (stereo not drawn): 65%.
For the compound `Cc1ccc(-c2nc(-c3cc4cccc(OCc5ccccc5F)c4oc3=O)no2)cc1`, the survival was 60%.
`COc1ccc(C)cc1-n1c(-c2ccc(Cl)cc2)cc2c1CC(C)(C)CC2=O`: the survival was 86%.
Turning to `CCCCCOc1ccc(Cn2c(=O)oc3ccccc32)cc1`, the survival is 124%.
For the compound `Fc1ccccc1N1CCN(c2c3c(nc4nncn24)CCC3)CC1`, the survival was 81%.
With `CCc1ccc2nc(N(CCN(CC)CC)C(=O)c3ccco3)sc2c1`, the survival is 54%.
The same measure for `COc1ccc(N2CCN(C(=O)Nc3cn(CC(C)C)c(=O)c4ccccc34)CC2)cc1`: 83%; for `O=C(NCc1ccc(F)cc1Cl)c1cc(=O)[nH]c2ccc(S(=O)(=O)N3CCCCC3)cc12`: 102%; for `CCCCSc1nnc2[nH]c(=O)cc(C)n12`: 99%.
The value for `O=S(=O)(NC1CCc2ccccc21)c1ccc(S(=O)(=O)N2CCCC2)cc1` (stereo not drawn) was 82%; that for `COc1ccc(C(C)=O)cc1CSc1nc(NCCc2ccccc2)c2ccccc2n1` was 60%.
The same measure for `CCn1c(CNC(=O)c2ccc(OC)cc2)nnc1SCC(=O)Nc1ccc(F)cc1`: 130%; for `O=C(Nc1cc(-c2nc3cc(Cl)ccc3o2)ccc1Cl)c1ccco1`: 41% (active); for `CCOc1ccc(C(=O)O)o1`: 94%.
`CCOc1ccc(NS(=O)(=O)c2cc(Br)cc3c2N(C(=O)C2CC2)CC3)cc1`: the survival was 79%.
Regarding `CN(Cc1ccccc1)S(=O)(=O)c1nnc(NC(=O)c2cccc(Cl)c2)s1`, the survival is 1% (active).
`CCOc1ccc(-n2c(SCC(=O)Nc3cccc(Cl)c3)nc3c(oc4ccccc43)c2=O)cc1`: the survival is 58%.
The value for `COc1ccc(-c2ccc(CCC(=O)O)n2-c2ccc(Cl)cc2C)cc1` was 47% (active); that for `Oc1ccc(N=Cc2ccccc2O)cc1` was 109%.
The value for `Cc1cccc(C(=O)NCCc2nc3ccccc3n2CCC(C)C)c1` was 99%; that for `CCCNc1ccc(-c2nc(-c3ccccn3)no2)cc1[N+](=O)[O-]` was 111%; that for `CCc1ccc(-n2nc(CO)c(C(=O)NCCOC)n2)cc1` was 56%.
As to `Cc1c(C)n(Cc2ccccc2)c2ccc(C(=O)NCCc3ccccc3Cl)cc12`, the survival was 84%.
The value for `Cc1cc(C)c2oc(-c3cccc(NC(=O)c4cc5ccccc5o4)c3)nc2c1` was 36% (active).
The same measure for `CNC(=O)C(=O)NCC(c1ccc2c(c1)OCO2)N1CCOCC1` (stereo not drawn): 89%; for `CCN(C(=O)Cn1c(=O)oc2cc(Cl)ccc21)c1cccc(C(F)(F)F)c1`: 67%; for `CCN1CCN(c2oc(/C=C/c3cc(OC)c(OC)c(OC)c3)nc2C#N)CC1`: 72%.
Consider `Cc1ccc2nc(N3CCC(C(=O)N4CCN(c5cccc(Cl)c5)CC4)CC3)[nH]c2c1`, for which the survival is 68%.
On to `Cc1cc(C)c(S(=O)(=O)Nc2ccc(-c3ccc(N4CCCCCC4)nn3)cc2)c(C)c1`, for which the survival is 84%.
The same measure for `CCOC(=O)/C=C(\C)Nc1cc(-c2ccc(Cl)cc2)[nH]n1`: 68%.
As for `Cc1ccc(C)c(CSc2cn(CCNC(=O)c3cccs3)c3ccccc23)c1`, the survival was 71%.
Take `COc1ccc(Cn2c(SC)nc3ccccc32)cc1`: the survival is 97%.
As for `Fc1ccc(-c2cn3ccccc3n2)cc1`, the survival was 74%.
The same measure for `Cc1c(C)c2cc3c(c(C)c2oc1=O)OCN(CCc1ccc(F)cc1)C3`: 41% (active).
The value for `CCn1ccc2c(OCC(=O)NCc3ccccc3)cccc2c1=O` was 102%; that for `CC(=O)N1CCCC1c1nc2ccccc2n1Cc1ccc(F)cc1` (stereo not drawn) was 85%; that for `CCSc1ncc(Cl)c(C(=O)Nc2ccc(S(=O)(=O)N3CCCCC3)cc2)n1` was 87%.
The value for `Cc1nn(-c2cccc(Cl)c2)c2nc(-c3cccnc3)cc(C(F)(F)F)c12` was 45%; that for `COc1ccc(CNC(=O)c2cc3oc4ccccc4c3n2C)cc1OC` was 43% (active); that for `O=C(Nc1ccccc1)c1ccc(Cl)c(S(=O)(=O)Nc2ccccc2)c1` was 43% (active).
For `COc1ccc(S(=O)(=O)N(CC(=O)NCCSCc2ccccc2)c2ccc(C)cc2)cc1`, the survival is 54%.
As for `Cc1cc(=O)n(Cc2ccc(F)cc2Cl)c2c1c(C)nn2-c1ccccc1`, the survival is 96%.
The value for `O=C(NC1CCCC1)c1ccc2c(=O)n(Cc3ccccc3)c(SCc3cccc(F)c3)nc2c1` was 72%; that for `CCOc1cc(C(=O)N2CCn3c4c(c5cc(C)ccc53)CCCC42)cc(OCC)c1OCC` (stereo not drawn) was 56%.
The same measure for `CC1CCN(c2oc(-c3cccs3)nc2S(=O)(=O)c2ccccc2)CC1`: 35% (active); for `Cn1c(=O)n(C)c2cc(/C=N/NC(N)=S)ccc21`: 98%.
The same measure for `COc1ccccc1NC(=O)c1c(NC(=O)c2ccccc2F)sc2c1CCC2`: 136%; for `Cn1cc(S(=O)(=O)N2CCCCC2)cc1C(=O)N1CCN(c2ccc(F)cc2)CC1`: 55%.
In the case of `Cc1ccccc1C(=O)Nc1cccc(OCc2cc(=O)n3c(C)csc3n2)c1`, the survival was 96%.
The same measure for `COc1cc(C(=O)NCCc2sc(-c3ccc(C)cc3)nc2C)cc(OC)c1OC`: 80%; for `Cc1cccc(C)c1NC(=O)CN1C(=O)c2ccccc2Sc2ncccc21`: 88%; for `COc1ccc(CNc2nc3c(c(=O)n(C)c(=O)n3C)n2Cc2ccccc2Cl)cc1`: 65%.
The value for `Cc1c(-c2ccc(Cl)cc2)c(=O)oc2c(CN3CCOCC3)c(O)ccc12` was 82%; that for `CCOC(=O)c1ccccc1NC(=O)c1cc2ccc3cccnc3c2[nH]1` was 117%.
The value for `Cn1c(Nc2ccc(Cl)cc2)cc(=O)n(C)c1=O` was 93%.
Consider `CCN(CC)CCNC(=O)c1ccc(-n2c(-c3ccccc3)cc3c2CCCC3)cc1`, for which the survival was 8% (active).
`O=C(Nc1nnc(S(=O)(=O)N2CCCc3ccccc32)s1)c1ccccc1Br`: the survival is 17% (active).
The same measure for `CCOc1ccccc1C(=O)Nc1ccc(S(=O)(=O)Nc2onc(C)c2C)cc1`: 77%.
For the compound `CN(C)C(=O)CSc1n[nH]c(-c2ccccc2)n1`, the survival was 103%.
The same measure for `CN1C(=O)c2cccc3c(S(=O)(=O)Nc4cccc(C(=O)O)c4)ccc1c23`: 74%; for `CCNC(=O)c1sc2ccccc2c1Cl`: 105%; for `Cc1ccc2c(c1)C(C)(c1ccccc1)CC(C)(C)N2C(=O)c1ccc(F)cc1` (stereo not drawn): -4% (active).
For `CCOc1ccccc1NC(=O)c1cc2ccc3cccnc3c2[nH]1`, the survival is 37% (active).
The same measure for `Cc1ccc(N2CC(c3nc(-c4ccc(Cl)cc4)no3)CC2=O)cc1F` (stereo not drawn): 98%; for `CCOC(=O)c1sc(NC(=O)CSc2nnc(Cn3nnc4ccccc43)n2C)nc1C`: 94%.
